Only some compounds are listed: those with a hit (about 2.4% of all), similar ones and a draw of the others.
Pol III holo inh = qHTS Assay for Inhibitors of DNA Polymerase III Holoenzyme System | Potency, µM (titrated, usually from 57.1 µM) | hit rate 0.25% among 71,000 | reconstituted DNA polymerase III holoenzyme replication, biochemical
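Reconstituted *E. coli* holoenzyme (0.35 nM Pol III, 1 nM beta, 154 nM SSB, 2 nM primase) was preincubated with compound for 15 min at RT. Synthesis on 1.4 nM ssM13Gori ran 35 min, then was stopped with PicoGreen/EDTA and read as dsDNA fluorescence.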
TsaE inh = qHTS Assay for Inhibitors of YjeE; tRNA threonylcarbamoyladenosine biosynthesis protein TsaE (Escherichia coli (strain …; purified YjeE enzyme, qHTS inhibition assay; Potency, µM; hit rate 0.05% among 71,000; AID 605, 2007
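Purified YjeE (10 uM) with BODIPY Texas Red-labeled ADP probe (2 uM); compounds pin-transferred, 15 min at room temperature. Binding inhibition read as decreased fluorescence polarization; ADP titration as control.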
Tau filament bind = qHTS Assay for Tau Filament Binding | recombinant tau filaments, thioflavin S fluorescence, 15 h; filaments grown with octadecylsulfate alongside compound | Potency, µM (doses to about 57.1 µM) | hit rate 2% among 71,000;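 further: actives lower thioflavin S fluorescence by blocking filaments or displacing dye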
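Recombinant tau protein (human, 1 uM final) plus 30 uM ODS in HEPES pH 7.4 with NaCl, DTT and thioflavine S. Compound present from the start; fluorescence at 510 nm after 15 h, 37 C.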
BRCT inh red = qHTS Assay for Inhibitors of BRCT-Phosphoprotein Interaction (Red Fluorophore) | Breast cancer type 1 susceptibility protein (Homo sapiens), P38398 | AID 892, 2007 | BRCT-phosphopeptide binding, red fluorescence polarization | hit rate 0.03% among 75,000 | Potency, µM (top dose mostly 76.9 µM), usual class: inhibitors
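Fluorescence polarization: 100 nM His-tagged BRCA1 BRCT with 100 nM TAMRA-labelled phospho-BACH1 decapeptide, phosphate buffer pH 7.3 with 150 mM NaCl, DTT, 0.01% Tween 20; 12 min RT. Binding inhibition seen as FP decrease.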
BRCT PPI green = qHTS Assay for Inhibitors of BRCT-Phosphoprotein Interaction (Green Fluorophore); Breast cancer type 1 susceptibility protein (Homo sapiens), P38398; BRCA1 BRCT-phosphopeptide binding, green fluorescence polarization; Potency, µM (series often up to 76.9 µM), hits mostly inhibitors; hit rate 0.05% among 75,000; AID 875, 2007
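Fluorescence polarization: His-tagged BRCT (~35 kDa BRCA1 C-terminus, 250 nM) bound to 100 nM fluorescein-labeled phosphorylated 10-aa BACH1 peptide, pH 7.3 phosphate buffer with DTT and Tween 20. Compounds incubated 12 min at room temperature; inhibition read as lowered polarization.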
Hsp90 Hop PPI = qHTS Assay for Disrupters of an Hsp90 Co-Chaperone Interaction | hit rate 0.44% among 71,000 | AID 595, 2007 | Potency, µM (series often up to 57 µM) | Hsp90 C-terminal peptide / TPR2A (Hop) interaction, human | AlphaScreen TPR2A-His6 binding biotin-Hsp90 C-terminal peptide; active means well fitted curve in either direction with a large enough effect; inconclusive means small, poorly fitted or top-dose-only effect, or another doubt
tau ThS displ = Tau ThS binding assay | shares compounds with Tau filament bind | recombinant tau filaments, Thioflavin S fluorescence displacement | Potency, µM | hit rate 40% among 60; calls by dose curve
aSyn ThS bind = Alpha-synuclein ThS binding assay | shares compounds with Tau filament bind | Potency, µM | recombinant alpha-synuclein fibrils, ThS fluorescence displacement | AID 937, 2007 | hit rate 40% among 60; calls by dose curve
Abeta ThS bind = Beta amyloid ThS binding assay; AID 956, 2007; Abeta1-42 fibrillization, thioflavin S fluorescence, overnight 37 C; hit rate 50% among 60; shares compounds with Tau filament bind; Potency, µM; calls by dose curve
Target sequence (P05067 whole entry, looked up): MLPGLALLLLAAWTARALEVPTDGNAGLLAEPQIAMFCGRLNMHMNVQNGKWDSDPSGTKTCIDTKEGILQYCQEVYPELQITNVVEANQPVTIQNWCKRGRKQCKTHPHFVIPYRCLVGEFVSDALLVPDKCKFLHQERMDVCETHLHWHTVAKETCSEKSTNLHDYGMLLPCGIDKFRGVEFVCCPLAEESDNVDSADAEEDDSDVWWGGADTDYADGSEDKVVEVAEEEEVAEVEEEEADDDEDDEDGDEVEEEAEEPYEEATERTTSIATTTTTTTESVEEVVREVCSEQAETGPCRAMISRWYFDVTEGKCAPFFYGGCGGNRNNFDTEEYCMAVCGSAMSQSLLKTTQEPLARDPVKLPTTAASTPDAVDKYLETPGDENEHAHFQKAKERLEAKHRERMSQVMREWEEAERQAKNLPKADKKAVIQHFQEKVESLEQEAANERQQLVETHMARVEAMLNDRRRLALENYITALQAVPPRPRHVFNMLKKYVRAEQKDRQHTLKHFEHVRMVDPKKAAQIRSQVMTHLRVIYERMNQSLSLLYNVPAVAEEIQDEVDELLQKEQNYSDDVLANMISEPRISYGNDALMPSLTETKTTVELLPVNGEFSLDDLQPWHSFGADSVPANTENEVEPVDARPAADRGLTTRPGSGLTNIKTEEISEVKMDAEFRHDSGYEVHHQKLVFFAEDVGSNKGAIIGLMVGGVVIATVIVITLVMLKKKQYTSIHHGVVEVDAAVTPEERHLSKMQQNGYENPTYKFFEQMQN
Of the large screens only hits and unclear results are named; the others gave an inactive call (follow-up assays come after a bar, where shown). Unless noted, the call rests on the fitted dose curve; in most records, active means well fitted curve in the direction sought with a large enough effect; inconclusive means small, poorly fitted or top-dose-only effect, or another doubt; inactive means no such curve, though single readings can be large; an effect the other way counts as inactive or inconclusive.

O=C(O)[C@@H](O)[C@@H](O)[C@H](O)C(=O)CO	none
CCN1CCCC1Cn1c(-c2ccccc2)nc2c(NCCOC)nc(C)nc21 (stereo unspecified)	none
O=C(Nc1ccc(N2CCOCC2)cc1)Nc1ccc2nc(-c3ccco3)c(-c3ccco3)nc2c1	Tau filament bind 0.794µM, Hsp90 Hop PPI inconclusive | tau ThS displ 1.19µM | aSyn ThS bind 1.89µM | Abeta ThS bind 1.23µM
N=c1c(C(=O)NCc2ccc3c(c2)OCO3)cc2c(=O)n3ccccc3nc2n1Cc1cccnc1	Tau filament bind inconclusive | tau ThS displ inconclusive | aSyn ThS bind 7.36µM | Abeta ThS bind 10.3µM
CN(C)c1ccc(N/C=C/C(=O)c2ccc(F)cc2)cc1	Tau filament bind 3.16µM | tau ThS displ 1.05µM | aSyn ThS bind 6.24µM | Abeta ThS bind 3.38µM
O=C(COc1ccccc1O)Nc1ccccc1Cl	Hsp90 Hop PPI inconclusive | tau ThS displ inactive | aSyn ThS bind inactive | Abeta ThS bind inactive
CCOc1ccc(C(C)=O)cc1N1C(=O)C2C3C=CC(C3)C2C1=O (stereo unspecified)	Pol III holo inh inconclusive, Hsp90 Hop PPI inconclusive | tau ThS displ inactive | aSyn ThS bind inactive | Abeta ThS bind inactive
CCOc1ccc(CNc2ccc(N3CCCC3)cc2)cc1	Tau filament bind 5.01µM, Hsp90 Hop PPI inconclusive | tau ThS displ inactive | aSyn ThS bind inconclusive | Abeta ThS bind 4.3µM
CCOCCCn1c(=N)c(C(=O)NCc2ccc3c(c2)OCO3)cc2c(=O)n3cccc(C)c3nc21	Tau filament bind 0.631µM | tau ThS displ 9.53µM | aSyn ThS bind 2.18µM | Abeta ThS bind 3.04µM
Cn1c(=Nc2ccc(N3CCOCC3)cc2)ccc2ccccc21	Tau filament bind 2µM | tau ThS displ inconclusive | aSyn ThS bind inactive | Abeta ThS bind inactive
Oc1ccccc1C1Nc2cccc3cccc(c23)N1	Tau filament bind 3.16µM, Hsp90 Hop PPI inconclusive | tau ThS displ 3.34µM | aSyn ThS bind 8.02µM | Abeta ThS bind 3.81µM
COc1ccc2c(c1)C(=NO)c1cc(OC)ccc1-2	Tau filament bind 3.98µM | tau ThS displ inconclusive | aSyn ThS bind inconclusive | Abeta ThS bind 4.07µM
N=C1C=CC(=C(c2ccc(N)cc2)c2ccc(N)cc2)C=C1	TsaE inh inconclusive, Tau filament bind 1.26µM | tau ThS displ 1.63µM | aSyn ThS bind 2.32µM | Abeta ThS bind 0.51µM
CC(=O)C1=C(C)NC(SCC(=O)c2cc(Cl)ccc2Cl)=C(C#N)C1c1ccco1 (stereo unspecified)	none
CCC(C)COC(=O)c1ccc(C(=O)O)cc1 (stereo unspecified)	Hsp90 Hop PPI inconclusive | tau ThS displ inactive | aSyn ThS bind inactive | Abeta ThS bind inactive
CCOC(=O)CN1CC23C=CC(O2)C(C(=O)Nc2ccc(OC)cc2OC)C3C1=O (stereo unspecified)	none
COc1ccc(N2C(=O)c3ccc(NC(C)=O)cc3C2=O)cc1	none
FC(F)(F)c1cc(CN2CC[C@@]3(CCCNC3)C2)cc(C(F)(F)F)c1	none
COc1cc(C(=O)N(CCc2ccccc2)C2CC3CCC(C2)N3C)cc(OC)c1OC (stereo unspecified)	none
COc1cc(N[C@@H](C)CCCN)c2ncccc2c1	Tau filament bind 5.01µM | tau ThS displ inactive | aSyn ThS bind inactive | Abeta ThS bind inactive
Nc1ccc(O)c(-c2nc3ccccc3s2)c1	Tau filament bind 3.16µM | tau ThS displ inconclusive | aSyn ThS bind inconclusive | Abeta ThS bind 9.18µM
Cc1ccc2nc(NC(=O)C3CCCN(S(=O)(=O)c4cccc5nonc45)C3)sc2c1 (stereo unspecified)	Tau filament bind inconclusive | tau ThS displ inactive | aSyn ThS bind inconclusive | Abeta ThS bind inactive
N#CCCn1c(=O)c(-c2cccs2)nc2cnc(Oc3ccccc3)nc21	none
COC1(C)CCC2OC2(C)CCC2C1CC2(C)C (stereo unspecified)	none (no result: Pol III holo inh, TsaE inh, Tau filament bind, Hsp90 Hop PPI)
CC(=O)c1ccc2c(c1)Nc1ccccc1S2	Tau filament bind 2µM | tau ThS displ 7.73µM | aSyn ThS bind 5.98µM | Abeta ThS bind 9.02µM
COc1ccc(NC(=O)N2CC[C@@]3(CCCNC3)C2)cc1	none
CCCCCCOC(=O)C(C#N)c1nc2ccccc2nc1N1CCN(C)CC1 (stereo unspecified)	Tau filament bind 1µM | tau ThS displ 2.81µM | aSyn ThS bind 1.78µM | Abeta ThS bind 0.79µM
COc1ccc(-n2nc3ccccc3n2)cc1	none
CCCCCCN	none
COCC(=O)N1CCC[C@@]2(CCN(C(c3ccccc3)c3ccccc3)C2)C1	none
COc1ccc(S(=O)(=O)C(C#N)c2nc3ccccc3nc2N2CCCCC2)cc1 (stereo unspecified)	none
Cc1noc(C)c1-c1nccc(NCc2ccccc2)n1	none
Cc1ccc2cc(C#N)c(N3CCCC3)nc2c1C	none
